SKKanGAS inh: blocks kanamycin growth of S. pyogenes SKKanGAS strain; BacTiter-Glo, 6 h; actives 1.3% (n = 300,000); inhibition, % at 7.5 µM;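 active = mean replicate score, as percent of positive control median, at least 50; inconclusive = mean below 50 but one replicate at or above 50; inactive = mean and every replicate below 50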;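 note: strain carries kanamycin resistance gene driven by streptokinase promoter and grows in 40 µg/ml kanamycin; loss of luminescence reflects streptokinase promoter inhibition or plain growth inhibition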
tim10-1 inh: growth inhibitors of tim10-1 mutant yeast; S. cerevisiae tim10-1 ts strain growth, BacTiter-Glo, 24 h; actives 2.2% (n = 330,000); inhibition, % at 20 µM; AID 463190;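 active = inhibition of at least 40%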;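 note: mutant grown at 25 °C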
tim23-1 inh: tim23-1 yeast growth inhibition; inhibition, % at 20 µM; S. cerevisiae tim23-1 growth, BacTiter-Glo luminescence, 24 h; AID 463212; actives 1.3% (n = 330,000);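 active = growth inhibition of the mutant yeast at or above 50%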;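 note: temperature-sensitive mutant grown at 25 °C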
PfHsp90 set2: inhibits growth of yeast expressing Plasmodium falciparum Hsp90; S. cerevisiae expressing PfHsp90, BacTiter-Glo ATP, 48 h; yeast lacking PDR1 and PDR3 efflux regulators; inhibition, % at 9.4 µM; actives 0.32% (n = 310,000); AID 504621;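 active = every replicate shows inhibition above about 80%, whatever the replicate mean, limit read from the data; inconclusive = mean inhibition reaches the set limit but some replicate falls short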
NALP3 yeast inh: inhibitors of NALP3 inflammasome in yeast | actives 0.39% (n = 330,000) | inhibition, % at 10 µM | Yeast reconstituted NLRP3/ASC/caspase-1, beta-gal luminescence, 24 h;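 active = inhibition of 50% or more; inactive = inhibition below 50%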
TIM10 inh: TIM10 yeast growth inhibition; actives 1.4% (n = 330,000); inhibition, % at 10 µM; S. cerevisiae TIM10 strain growth, BacTiter-Glo luminescence, 24 h;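 active = inhibition of 40% or more at the single tested concentration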;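 note: wild-type TIM10 isogenic control strain grown at permissive 25 °C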
Each line names hits and unclear results; the compound was inactive in the other large screens. Hits are enriched below; roughly 4.6% of the tested compounds scored in any of these assays.

Oc1c(N=NC(=S)Nc2ccccc2F)c2ccccc2n1Cc1ccc(Cl)cc1	SKKanGAS inh 57.7
CCOC(=O)c1ccc(NC(=S)NN)cc1	SKKanGAS inh 70
O=C(NNC(=S)NC(=O)c1ccccc1)c1ccc([N+](=O)[O-])cc1	SKKanGAS inh 67.3
Cc1ccc(OCC(=O)O/N=C(\N)c2ccccn2)cc1	none
Cc1sc2ncnc(SCC(=O)N3CCCC(C(F)(F)F)C3)c2c1C (centres undefined)	SKKanGAS inh 55
O=c1c2ccccc2[nH]c2ccc(O)cc12	none
Cc1ccc(C(=O)Nc2ccc(S(=O)(=O)N3CCCC3)cc2)o1	none
C=C(C)C1CC=C(C)/C(=N/NC(=O)c2ccc(NC(=O)c3cccc(C)c3)cc2)C1 (centres undefined)	none
Cn1cc(SCC(=O)Nc2ccc3c(c2)OCO3)c2ccccc21	none
NC(=O)CSc1nnnn1-c1ccccc1Cl	none
OCCNc1nc(Nc2cc(Cl)ccc2OC2CCCC2)nc(N2CCCC2)n1	SKKanGAS inh 67.5
O=C(/C=C/c1cccc([N+](=O)[O-])c1)NCCSCc1ccccc1Cl	none
CCOc1cccc(/C=C/c2ccc3cccc(O)c3n2)c1O	SKKanGAS inh 107.2
Cc1nn(-c2ccccc2)c2sc(-c3n[nH]c(=S)o3)cc12	SKKanGAS inh 80
CCOc1cccc(/C=C/c2ccc3cccc(O)c3n2)c1OC	SKKanGAS inh 97.7
CCOc1ccc(C(=O)N/N=C(\c2ccccc2)c2ccccn2)cc1	SKKanGAS inh 69
CC(C)=CCc1cc2c(=O)c3c(O)c4c(cc3oc2c(O)c1O)OC(C)C4(C)C (centres undefined)	SKKanGAS inh 103 (no result: PfHsp90 set2)
COc1c(N2CCN(C(=S)NCc3ccccc3)C(C)C2)c(F)cc2c(=O)c(C(=O)O)cn(C3CC3)c12 (centres undefined)	SKKanGAS inh 106
O=C(Nc1nnc(-c2ccco2)o1)c1cccc(Cl)c1	SKKanGAS inh 88.1
Cc1cc(C(=O)C(C(c2ccccc2)N2CCOCC2)N2CCOCC2)ccc1Cl (centres undefined)	none (no result: SKKanGAS inh, tim10-1 inh, tim23-1 inh, NALP3 yeast inh, TIM10 inh)
Cc1ccc(CN2CCN(Cc3ccc4cccc(F)c4n3)CC2CCO)cc1 (centres undefined)	none
COc1ccc(C(=O)NNC(=S)NC(=O)c2ccc(OC)cc2)cc1	SKKanGAS inh 94
c1ccc(-c2nc3ccccn3c2NC2CCCC2)nc1	SKKanGAS inh 75
CCN1CCN(Cc2ccc(NC(=O)c3cc(NC(=O)c4cc(-c5ccc(OC)cc5)n[nH]4)cc(OC)c3)cc2C(F)(F)F)CC1	SKKanGAS inh 71.5
O=C(Nc1nnc(-c2ccccn2)o1)c1cccc(Cl)c1	SKKanGAS inh 83.3
COc1cccc(/C=C/C(=O)NCc2cn3cc(Cl)ccc3n2)c1	none
Clc1nssc1=Nc1ccc(Br)cc1	PfHsp90 set2 105 (no result: tim10-1 inh, tim23-1 inh, NALP3 yeast inh, TIM10 inh)
Cc1ccc(N(CC(=O)NCc2ccco2)C(=O)CCC(=O)Nc2nccs2)c(C)c1	none
CC(Oc1ccc(Cl)cc1)c1ccc(C#N)c(=O)[nH]1 (centres undefined)	none
CC(NC(=S)NC1CCC(C(C)(C)C)CC1)c1ccccc1 (centres undefined)	SKKanGAS inh 81.4
O=[N+]([O-])c1ccc(/C=[N+](\[O-])CCO)o1	SKKanGAS inh 84
CS(=O)(=O)c1cnc(-c2ccccc2)nc1Sc1ccc(F)cc1	none
O=C(CSc1ccccn1)N/N=C/c1cc([N+](=O)[O-])ccc1O	SKKanGAS inh 115
CCOC(=O)C1=NN(C(=O)c2ccc(C)cc2)C(O)(c2ccc(Cl)cc2)C1 (centres undefined)	SKKanGAS inh 55
O=C(Oc1cccc(Nc2ncnc3ccccc23)c1)c1ccccc1Cl	SKKanGAS inh 61
CCC(=O)Nc1ccc(Nc2nc(C)c([N+](=O)[O-])c(Nc3ccc(NC(=O)CC)cc3)n2)cc1	SKKanGAS inh 66
CCCNC(=O)NCCc1c(C)[nH]c2ccccc12	none
Cc1n[nH]c(C)c1Sc1ccccc1N=Cc1cc(Cl)cc([N+](=O)[O-])c1O	none
CCCCNc1c(-c2ccc(-c3ccc(C(C)=O)cc3)c(OC)c2)nc2cnccn12	SKKanGAS inh 63.8
CCCCn1c(N)c(N(CCOC)C(=O)C2CC(=O)N(c3cccc(SC)c3)C2)c(=O)[nH]c1=O (centres undefined)	none
Cc1sc2ncnc(N3CCCCC3)c2c1C	none
COC(=O)[C@]1(C)N[C@H](CN(C)C(=O)NC(C)C)[C@@H]2C(=O)N(C)C(=O)[C@@H]21	none (no result: SKKanGAS inh)
CCOc1ccccc1Nc1ccnc2cc(Cl)ccc12	none
COc1ccc(NC(=O)CSc2nc3nc(-c4cccs4)cc(C(F)(F)F)c3c(=O)[nH]2)c(OC)c1	SKKanGAS inh 54
Cc1ccc(S(=O)(=O)N(C(=O)c2ccncc2)c2ccc(OC(=O)c3ccncc3)cc2)cc1	PfHsp90 set2 94.9
CCN1C(=O)C(CC(=O)Nc2ccc(Br)cc2)N(CCCc2ccccc2)C1=S (centres undefined)	SKKanGAS inh 91.8
Cc1cc(O)c(C(C)C)cc1C1(c2cc(C(C)C)c(O)cc2C)OC(=O)c2ccccc21	SKKanGAS inh 84
CCOC(=O)c1nc(C)n(-c2cc(OC)c(Cl)cc2Cl)n1	none
CCO/N=C1\C(=O)N(c2ccccc2)c2ccccc21	none
O=C(c1ccc(S(=O)(=O)Nc2ccccc2)cc1)N1CCCCCCC1	none
CN(C(=O)c1cc(S(=O)(=O)N2CCc3ccccc32)cn1C)C1CCCCC1	none
CN1CCN(C2Cc3cc(F)ccc3Sc3ccc(Cl)cc32)CC1 (centres undefined)	none
O=C(Nc1nnc(-c2ccc(Br)cc2)o1)c1cccc(N2C(=O)CCC2=O)c1	SKKanGAS inh 87.6 (no result: PfHsp90 set2)
Cc1cccc(N/C=C/c2onc(C)c2[N+](=O)[O-])c1	none
O=[N+]([O-])c1cccc(OCC(O)CN2CCN(S(=O)(=O)c3cc(Cl)ccc3Cl)CC2)c1 (centres undefined)	none
O=C(/C=C/c1ccccc1)CCN1CCCCC1	PfHsp90 set2 116.8 (no result: SKKanGAS inh, tim10-1 inh, tim23-1 inh, NALP3 yeast inh, TIM10 inh)
CCCOc1ccc(C(=O)NC(=S)NNC(=O)c2c(-c3ccccc3)noc2C)cc1	SKKanGAS inh 100.3
CCCc1nnc(NC(=O)CCC(=O)N2CCN(S(=O)(=O)c3ccc(C)cc3)CC2)s1	none
N=C1/C(=C\c2ccc(OC(=O)c3ccccc3Cl)cc2)C(=O)N=C2SC(N3CCOCC3)=NN12	SKKanGAS inh 53.5
Cc1cc(/C=C2\SC(=O)N(C)C2=O)c(C)n1-c1ccc(O)cc1	SKKanGAS inh 88
COc1ccc(NC(=O)CC2SC3=NCCN3C2=O)cc1 (centres undefined)	none
CCOC(=O)c1csc(Nc2nc3ccc(F)cc3s2)n1	SKKanGAS inh 52.7
C/C(=N\Nc1ccc(F)cc1)c1ccc(N2CCOCC2)c(F)c1	none
COc1ccc2ccc3c(c2c1)N=C[C@]1(O3)N(C)c2ccccc2C1(C)C	SKKanGAS inh 56

From PubChem BioAssay
